# Assays:
# Test in all cases: PBM binding z-score (relative to random genomic background probes); higher = stronger binding; sequences stand for … in GC…GCGATTGACAGCGTAGAATGAAGG
# [1] = test system: RARb homodimer (NR concentration 270 nM)
# How it was run: (§1)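 Regression normalization was applied to scanned fluorescence from custom Agilent 4×180K protein-binding microarrays. Before scanning, arrays were incubated 1 h with ligand-free nuclear receptor dimers, and binding was detected with antibodies against each partner (one per run). Binding z-scores use the random background probes as reference.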
# [2] = test system: RARg:RXRa (NR concentration 270 nM, RXRa partner concentration 90 nM)
# How it was run: as §1
# [3] = test system: RARg homodimer (NR concentration 270 nM)
# How it was run: as §1
# [4] = test system: RXRa DBDmut IVT, anti-RXR (DBD mutation: RXRa K156A/R161A, NR concentration 90 nM)
# How it was run: as §1
# [5] = test system: RXRa homodimer (NR concentration 180 nM)
# How it was run: as §1
# [6] = test system: THRa:RXRa (NR concentration 90 nM, RXRa partner concentration 90 nM)
# How it was run: as §1
# [7] = test system: THRa homodimer (NR concentration 90 nM)
# How it was run: as §1
# [8] = test system: VDR homodimer (NR concentration 270 nM)
# How it was run: as §1
Sequence,PBM binding z-score [1],PBM binding z-score [2],PBM binding z-score [3],PBM binding z-score [4],PBM binding z-score [5],PBM binding z-score [6],PBM binding z-score [7],PBM binding z-score [8]
TAGAGTAGGTTAGGGGCATTCAGAATGGCGTCGA,1.72,1.16,0.918,0.0146,1.08,1.36,0.85,1.66
CAAACTAGGTCACGAAAGGTCAAAGTAGAATGAC,5.89,7.93,8.94,2.39,8.5,5.12,2.65,3.78
TCTTGTATATCAATAGAGGTTAAGAAAGTGCGCT,1.38,0.864,0.687,1.05,1.58,1.72,-0.0174,0.47
ATCTGTAGGTAAAGTTCAGTGAAAGATCGATAGA,2.24,1.86,2.25,1.35,1.16,0.595,-0.247,1.83
TCAATTAGTTGAAGGGCAACCGACGAGTCCGTTT,1.28,0.369,0.258,1.02,0.562,0.164,-0.267,1.42
CCTAGCAGGCCAGTCTGGGTCACTCAAGGCTTGA,2.01,1.09,1.2,-0.216,1.05,3.14,0.462,-0.0969
GCTAGTTGGTCGGTAAAAGGTCACACACCGGTCG,4.97,5.3,4.72,0.311,5.42,3.47,1.92,1.59
CCTACTGGGCCATTCAGCGGTCATTGATCATATG,1.85,1.97,1.02,-0.0941,-0.0428,0.283,0.0718,0.166
ACTAACAGGCCAAGTTTGGGTCACTCAAACAAAG,2.55,2.88,2.24,0.278,0.882,2.73,1.26,0.351
TGAATTAGGTTATAAGATCAGGGAACGTTGCAAA,-0.204,0.498,0.508,-0.196,0.503,0.533,0.0659,0.321
CTACCAAGGTGAACGAGGTCGTTGATTACTATTC,2.24,2.13,1.32,1.85,2.26,3.36,2.17,3.61
TAGCCTAGGTAAGATCGGGCCAGTATACGCTATA,-0.638,-0.26,-0.321,-1.17,-0.364,1.37,-0.927,-0.857
AGAATGATGTTATTAAGATCAGGGAATTGCGGTC,-0.502,0.0118,0.00602,-0.521,0.203,0.093,-0.511,-0.127
ATATCTAGGTAACCAAGTTCAGTGAATGCCGAAC,1.55,0.963,0.923,0.824,0.83,1.58,0.613,2.63
AGAATGAGGTTACCAAAGATGAGGGAAACGCTTG,0.76,1.85,1.54,1.22,2.43,2.55,0.977,0.767
CCGACTGGGGCAAAGGTTACCATCCTCAGTACGA,2.19,3.56,1.56,-0.109,4.04,1.77,-0.0864,-0.138
TCATATAGGTAAATCCTAGGTGAAAGTCCGATCT,0.18,0.491,0.396,1.37,0.983,1.96,0.368,-0.253
AGAACGAGGGCACGCTGAGTTGATAGGAGAGTAG,1.22,1.93,1.99,1.77,1.35,1.82,0.0402,1.76
ATTACAGGGTCACTAGGCCAGAGTAGGTACGAAT,3.38,5.4,5.25,2.67,5.24,3.48,1.5,2.93

Sequence,PBM binding z-score [1],PBM binding z-score [2],PBM binding z-score [3],PBM binding z-score [4],PBM binding z-score [5],PBM binding z-score [6],PBM binding z-score [7],PBM binding z-score [8]
TCTGCTAGGTCAACGATGGTCAGCAAATCTGCTA,3.35,3.94,5.26,0.984,2.45,3.17,0.756,-0.402
TCCTATAGGTAAATGCTAGGTGAAAGTCCGATCT,0.372,0.374,0.00496,1.14,0.554,1.55,0.305,-0.299
GCTAGGTGGTCAGTAAAAGGTCACACACCGGTCG,5.21,6.23,5.47,0.0546,5.57,3.55,1.73,2.03
CAAACTAGGTCAAGTGGTCAAAGTCCGCTTCCCG,4.26,4.95,5.48,1.85,3.76,3.16,1.43,1.08
GCGACTGGGGCATTAGCAGGTTACCATAACTTAA,0.877,0.345,0.226,0.29,0.0797,0.892,0.101,-0.236
ACTGTTAGTTGACTTAGGGCAACCGATACGACGC,1.09,1.22,1.25,0.609,0.472,1.51,0.731,0.453
GATACCGGGTCAAGGCCAGAGTACGCGTATTGAT,3.05,4.34,3.93,0.478,4.58,3.49,1.25,1.07
CGTCCAAGGTCAGAGAGGTCCGTGAATGCCGAGT,3.81,4.45,5.28,2.56,3.48,3.5,1.77,2.04
CCTTACGGGTCACTGACAGATTATAGCATTTGGA,3.01,4.96,4.43,2.1,4.89,2.38,0.495,0.842
GCATATAGATAATACAAGGTGAAAGTCCGATTGT,0.678,0.441,0.694,0.234,0.586,2.26,0.964,0.0275
TCTGCTTGGTCAGTTGGTCAGCTAACGAGCTGCC,0.226,-0.172,-0.0396,-0.00109,-0.439,-0.465,-0.841,-1.2
TCATATAGGTAAACAGCTGAAAGTCCGTAAGTTA,0.0749,0.25,0.0863,1.64,0.623,0.172,-0.236,0.162
TCGAGTAGGTTACCAAGGGGGCATTCAGCTTTCT,1.98,4.64,1.87,1.26,1.98,2.16,0.891,2.16
TGTCAAAGTTCAAGGGTAACGTAAGTATCCACAC,3.92,5.81,6.14,3.72,5.45,2.89,0.138,3.21
CCTTACGGGTCACTCCAGGTTATAACATCGGAGT,3,4.24,3.97,1.31,4.36,5.32,0.437,1.19
CCTACTGGGCCATTCAGAGGTCATTGGTCATATG,4.14,4.18,2.64,0.884,3.6,3.14,1.34,3.34
TCTCGGAGGACACGAAGGTCACAGCTTTCCAGAG,4.54,4.52,4.93,1.47,3.74,3.86,1.77,2.9
TCATATAGGTAACCAGGTGAAAGTCCGTAAGTTA,0.957,0.558,0.452,1.38,1.25,1.73,1.05,0.27
AGAATGAGGTTATCAAAGATCAGGGAAACGCTTG,0.294,1.47,1.24,1.49,2.28,2.58,0.571,0.495

Sequence,PBM binding z-score [1],PBM binding z-score [2],PBM binding z-score [3],PBM binding z-score [4],PBM binding z-score [5],PBM binding z-score [6],PBM binding z-score [7],PBM binding z-score [8]
GCAGATAGGTAATACAAGGTGAAAGTCCGATTGT,0.807,0.57,0.471,-0.0602,0.646,4.12,0.853,0.0811
TAGCCTAGGTCATGCGGGCCAGAATAGTGTCGGC,2.94,4.18,4.34,0.571,3.18,3.03,0.922,0.435
GCTAGTTGGTCAGTATAAGGTCACACACCGGTCG,4.41,4.28,3.75,0.514,3.9,4.29,5.46,2.76
CCTAGCAGGCCAGGGTCACTCAGGCATTTCGCTT,2.73,2.77,2.03,0.226,3.07,2.58,0.878,1.07
ATGTGTAGGTTATCGGGTCATTCAGTTTGCGCAT,3.35,3.59,2.67,1.75,3.57,3.57,3.71,3.91
AGAACGAGGTCAATGAGTTGATAGCACGGGTGGC,3.94,5.78,5.81,4.11,6.03,3.94,2.08,5.27
CCAGACAGGTGTGAAGGTAACTCAGCCTCGATTA,0.327,-0.276,-0.122,0.399,-0.117,0.116,0.347,0.0431
TCTAGTTGGTCACGGAGTTCACACACGACGGGTA,3.11,2.99,2.63,1.79,2.81,1.66,0.539,5.75
CGAACTAGGTCATCCTGGACAGTGAATACATTGA,2.86,3.82,4.56,2.37,2.67,2.89,1.35,1.5
AGAACGAGGGCAATGAGTTTATAGCACGGGTGGC,1.18,1.27,1.88,2.91,0.965,0.983,-0.489,5.83
TCATGTAGATCAGCAGGTTAAGAAAGCTGGCCAA,-0.0199,-0.0908,-0.0942,0.626,0.381,0.195,-0.553,-0.749
ACTAGCAGGCCAAATTTGGGTCACTCAAACAAAG,2.36,2.39,1.39,0.0631,0.936,2.45,0.758,-0.0164
GGAACGAGGGCAAGGTTGATAGCATCTGTCGACG,1.67,1.67,1.88,1.72,1.32,1.45,0.156,1.39
CCTACTGGGCCAAAGGTCATTGAGTCCAATGCTC,4.88,5.8,4.63,1.78,6.07,3.57,0.746,4.9
CCTTACAGGTCACTCCAGGTTATAGCATCGGAGT,3.76,4.74,4.71,2.2,4.35,5.15,1.32,2.04
GCAGACTGGTGAAACGCAGGTAACTCAGGGTGGC,-1.13,-0.789,-0.946,-1.05,-0.735,0.213,-0.648,-1.15
AGACAAAGTTCACTAGGTAACGTAAGATTCAGCT,3.8,4.72,5.53,4.31,3.69,2.09,-0.00149,3.48
CGTCAAAGTTTAACTAAGGTAACGTAAAGCACGC,1.7,1.51,1.92,1.68,0.784,4.66,1.99,0.79
GCTGCTAGGTCAGGTTGGTCAGCTTACGGGTACG,2.84,2.41,3.46,0.504,0.756,1.8,0.808,0.197

# — the supplement of paper PMC6555819
